Reference: PubChem BioAssay AID504466 (National Center for Advancing Translational Sciences (NCATS), 2011)
Out of some 330,000 compounds screened, about 4,200 (1.3%) were called active. Roughly 6% stayed inconclusive and do not appear here. This is one part of a sample in which actives are shown more often than they occur. Calls follow the shape of the dose curve; as a rule, active = well fitted activation curve with a large enough effect; inconclusive = small, poorly fitted or top-dose-only effect; inactive = no such curve, though single readings can be large or run the other way.

experiment: qHTS screen for small molecules that induce genotoxicity in human embryonic kidney (HEK293T) cells expressing luciferase-tagged ELG1; settings: HEK293T ELG1-luciferase reporter, luminescence, 16 h; series mostly up to 46 µM; activity change, positive = activation: at the top concentration; also: nearly all actives have a fitted effect of over 60% in size; as to activity change, positive = activation: % of control where 0% means no effect
Summary of the method: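 HEK293T cells expressing luciferase-tagged ELG1 were exposed to compound or DMSO vehicle for 16 hr at 37 °C and 5% CO2. Luciferase activity was then measured with ONE-Glo after 30 min at room temperature.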
Potency is read from the fitted curve at half-maximal effect.

SMILES	activity change, positive = activation	Potency
CC1CCCC(NC(=O)c2cc(S(=O)(=O)N3CCCCC3)ccc2Cl)C1C (stereo not drawn)	-3.83% (inactive)	–
O=C(O)Cc1ccc(NC(=O)Nc2cccc3ccccc23)cc1	-0.0328% (inactive)	–
Cc1cc(NC(=O)CN2C(=O)NC(CC(C)C)C2=O)no1 (stereo not drawn)	-1.81% (inactive)	–
CCOc1ccc(Br)cc1S(=O)(=O)Nc1ccc(S(=O)(=O)Nc2cc(C)on2)cc1	0.63% (inactive)	–
FC(F)(F)c1nc2ccccc2nc1N/N=C/c1ccc(Cl)cc1	-2.13% (inactive)	–
O=C(Cn1cc(C(F)(F)F)ccc1=O)Nc1ccc2c(c1)OCCO2	-0.83% (inactive)	–
COc1ccccc1CSc1nc2ccccc2[nH]1	–	23.1 µM (active)
Cc1cccnc1CC(C)NC(=O)c1cc(COc2cncc(Cl)c2)on1 (stereo not drawn)	0.0531% (inactive)	–
CCC(C)N(C)C1CCN(C(=S)Nc2ccc(OC)cc2)CC1 (stereo not drawn)	-2.36% (inactive)	–
CC(C)c1ccc(C(=O)NCCCc2ccccc2)cc1	–	18.4 µM (active)
Cc1ccc(OCCCC(=O)NC(C)c2ccccc2)c(C)c1 (stereo not drawn)	0.0144% (inactive)	–
COc1ccc2[nH]c3c(c2c1)CCN1C(=O)C(CC(=O)NCCc2ccccn2)C[C@H](C(=O)N2CCOCC2)[C@@]31C (stereo partly drawn)	7.43% (inactive)	–
Cn1ccnc1SCC(=O)Nc1ccc2c(c1)OCCO2	–	9.2 µM (active)
C=CC(COCc1ccccc1)N(CC(=O)OC)S(=O)(=O)c1cc(Br)ccc1OC (stereo not drawn)	-1.71% (inactive)	–
CC(C)n1cnc2c(NCc3ccccc3)cc(OCC3CCN(C)CC3)cc21	-8.43% (inactive)	–
CCOC(=O)C1CCCN(C(=O)CSc2nnc3nc(C)cc(C)n23)C1 (stereo not drawn)	0.58% (inactive)	–
O=C(CCNC(=O)c1ccc(Br)cc1)NCCCc1ccccc1	2.41% (inactive)	–
Cc1ccsc1C(=O)NNC(=O)COc1ccc(Br)cc1	6.26% (inactive)	–
CCC(CO)Oc1cc(NC(=O)c2ccc(Cl)cc2)c2ncn(C(C)C)c2c1 (stereo not drawn)	5% (inactive)	–
Cc1ccc(-c2nnc(SC(C)C#N)n2N)cc1 (stereo not drawn)	13.4% (inactive)	–
O=C(N=C1SC2CS(=O)(=O)CC2N1c1ccccc1)c1ccccc1 (stereo not drawn)	5.92% (inactive)	–
Cc1cc(NC(=O)CSc2ncc(C(F)(F)F)cc2Cl)no1	-0.775% (inactive)	–
COc1ccccc1NC(=O)C1=C(C)NC(=O)NC1c1ccc(C)s1 (stereo not drawn)	5.02% (inactive)	–
COc1ccc(C(=O)C(C)OC(=O)c2cccc(S(=O)(=O)Nc3c(C)n(C)n(-c4ccccc4)c3=O)c2)cc1 (stereo not drawn)	1.17% (inactive)	–
Cc1ccc(OCCCC(=O)Nc2ccc3c(c2)OCCO3)cc1	3.35% (inactive)	–

SMILES	activity change, positive = activation	Potency
C=CCC[C@@H](Cc1ccc(F)cc1)C(=O)OC[C@H](Cc1c[nH]c2ccccc12)NC(=O)[C@@H](CC=C)CC(=O)N(CCO)Cc1ccccc1	-11% (inactive)	–
Cc1ccccc1CC1(CO)CCCN(C(=O)c2cc(-c3ccccc3)no2)C1 (stereo not drawn)	-1.39% (inactive)	–
C/C(=N\Nc1ncc(Cl)cc1Cl)c1ccc(S(=O)(=O)NCc2ccco2)cc1	0.852% (inactive)	–
CCCCC[C@@H]1C=C(C(=O)O)[C@H](c2ccc(C#N)cc2)N1S(=O)(=O)c1ccc(C)cc1	0.217% (inactive)	–
Cc1ccc(NC(=O)c2cnc(SCC(=O)NCC3CCCO3)n(C)c2=O)cc1 (stereo not drawn)	–	20.6 µM (active)
COc1ccc(-c2noc(CN(C)S(=O)(=O)c3ccc(C)cc3)n2)cc1	13.2% (inactive)	–
COC(=O)c1ccc(/C=C/c2c(-c3ccc(OC)cc3)sc3ccccc23)cc1	0.743% (inactive)	–
CC(C)(C)OC(=O)C[C@@H]1C/C=C\C[C@@H](CC(=O)N(CCO)Cc2ccccc2)C(=O)N[C@H](Cc2ccccc2)COC1=O	-0.66% (inactive)	–
O=C(COC(=O)CNC(=O)c1ccccc1F)NCC(F)(F)F	4.54% (inactive)	–
COc1ccc(-n2ncc3c(SCC(=O)NNC(C)=O)ncnc32)cc1	15.2% (inactive)	–
Cc1noc(NS(=O)(=O)c2ccc(N/C=C/C(=O)c3ccccc3)cc2)c1C	19.6% (inactive)	–
O=C(Nc1ccc(N2CCOCC2)cc1)c1cccc(S(=O)(=O)N2CCOCC2)c1	-1.33% (inactive)	–
CC(C)CC1NC(=O)c2cc(Cl)ccc2-n2c1nc1ccccc1c2=O (stereo not drawn)	0.392% (inactive)	–
Cc1ccc2c(c1)NC(=O)[C@@]1(C)[C@@H](c3ccccc3)[C@H]3COc4ccc(Cl)cc4[C@@H]3N1C2=O	-1.37% (inactive)	–
COc1ccc(S(=O)(=O)N2CCOCC2)cc1NC(=O)CSc1nnc(NC2CC2)s1	-2.72% (inactive)	–
NC(=O)Nc1ccc(C(=O)OCC(=O)NC2CCCc3ccccc32)cc1 (stereo not drawn)	-0.511% (inactive)	–
CCN(C(=O)CSc1nnnn1-c1ccc(OC)cc1)C1CCS(=O)(=O)C1 (stereo not drawn)	0.218% (inactive)	–
CCN(CC)c1ccc(/C=N/NC(=O)c2cnccn2)c(O)c1	–	18.3 µM (active)
O=C(Nc1ccon1)c1cccc(Cl)c1	0.203% (inactive)	–
CC(C)NC(=O)Nc1cccc2c1O[C@H](CN(C)S(=O)(=O)c1cccs1)[C@@H](C)CN([C@H](C)CO)C2=O	-0.978% (inactive)	–
CCSc1nnc(NC(=O)c2ccc(C)cc2)s1	–	1.64 µM (active)
CCOc1cccc(C(=O)Nc2nnc(-c3cccs3)s2)c1	–	1.16 µM (active)
Cc1nc2cc(NCc3cccs3)ccc2n1C	28.1% (inactive)	–
COc1cccc(C(=O)Nc2cccnc2)c1OC	1.69% (inactive)	–
CCn1c(SCC(=O)Nc2ccc3c(c2)OCCO3)nnc1-c1ccncc1	1.65% (inactive)	–

SMILES	activity change, positive = activation	Potency
COc1ccccc1N=Cc1c(O)c2ccccc2oc1=O	0.524% (inactive)	–
O=C(CN1C(=O)NC2(CCOc3ccccc32)C1=O)Nc1cccc([N+](=O)[O-])c1 (stereo not drawn)	-4.8% (inactive)	–
Cc1ccc(-c2cn(S(=O)(=O)c3cccc([N+](=O)[O-])c3)nc2N)cc1	-4.12% (inactive)	–
N#CC(Cc1cc2ccccc2n1S(=O)(=O)c1ccccc1)OCc1ccccc1 (stereo not drawn)	-2.05% (inactive)	–
Cc1ccc(C(=O)NCCNC(=O)c2cnccn2)cc1	-0.0843% (inactive)	–
CN(C(=O)COC(=O)c1cc(=O)[nH]c2ccccc12)C1CCCCC1	18.4% (inactive)	–
Cc1ccc(SCCC(=O)Nc2cc(C)on2)cc1	1.06% (inactive)	–
Cn1nnnc1SCC(=O)Nc1cccc(S(=O)(=O)N2CCCCC2)c1	1.1% (inactive)	–
CN1CCN(c2ccc(NC(=O)c3cc(Cl)c4c(c3)OCCO4)cc2)CC1	9.93% (inactive)	–
O=C(CSc1nccn1-c1cccc(F)c1)NC1CCCC1	-1.66% (inactive)	–
CC(C)(C)OC(=O)N/N=C/c1ccc(C(=O)O)cc1	-2.14% (inactive)	–
Cc1ccnc(NC(=O)CCNS(=O)(=O)c2ccc(C)c(C)c2)c1	–	1.64 µM (active)
Cc1ccc(S(=O)(=O)N2CCN(C(=O)COC(=O)CNC(=O)c3ccc(C(C)(C)C)cc3)CC2)c(C)c1	-0.764% (inactive)	–
Cc1nn(C)cc1N1C(=O)c2cccc3c(N)ccc(c23)C1=O	4.07% (inactive)	–
NC[C@H](Cc1ccccc1)NCCc1cc(C(F)(F)F)cc(C(F)(F)F)c1	0.0851% (inactive)	–
CN(c1ccccc1)S(=O)(=O)c1cc(C(=O)N2CCN(c3ncccn3)CC2)ccc1Cl	-4.11% (inactive)	–
COc1ccc(C)cc1Nc1nc(C)nc2c1oc1ccccc12	0.558% (inactive)	–
Cc1cccc(C)c1-n1c(C)cc(/C=C2\C(=O)NN(c3ccccc3)C2=O)c1C	5.82% (inactive)	–
O=C(Nc1ncccc1O)c1ccc(C(=O)c2ccccc2)cc1	–	18.3 µM (active)
Cc1cc(CN(C)C(=O)c2cc(COc3ccc(C)c(C)c3)on2)n[nH]1	–	2.91 µM (active)
O=C(COC(=O)c1ccc(Br)o1)NC12CC3CC(CC(C3)C1)C2	-1.36% (inactive)	–
COc1ccc2c(c1OC)C(=O)c1ccccc1C2=O	–	5.17 µM (active)
CCN(C(=O)COC(=O)c1ccccc1O)c1cccc2ccccc12	-3.96% (inactive)	–
CC(C)NC(=O)Nc1cccc2c1O[C@@H](CN(C)S(=O)(=O)c1ccc(F)cc1)[C@@H](C)CN([C@H](C)CO)C2=O	8.21% (inactive)	–
Cc1ccc(-c2nc3ccccc3[nH]2)cc1N	–	1.64 µM (active)

SMILES	activity change, positive = activation	Potency
COc1cc(NC(=O)c2[nH]cnc2C(N)=O)cc(C(=O)Nc2cccc(C(F)(F)F)c2)c1	-5.7% (inactive)	–
O=C(NCc1ccc2c(c1)OCO2)c1cc([N+](=O)[O-])ccc1N1CCOCC1	-2.21% (inactive)	–
CCOC(=O)c1cnc(SCc2nc(N)nc(Nc3ccc(OC)cc3)n2)nc1N	4.89% (inactive)	–
O=C(NCCCNC(=O)c1ccccc1Cl)c1cnccn1	1.2% (inactive)	–
c1ccc(Nc2nc(-c3ccncc3)cs2)nc1	–	1.46 µM (active)
COc1ccccc1CSc1ncc(-c2ccc([N+](=O)[O-])cc2)[nH]1	-0.532% (inactive)	–
C=CCC[C@H](Cc1ccc(F)cc1)C(=O)OC[C@@H](NC(=O)[C@@H](CC=C)CC(=O)N[C@H](CO)Cc1ccccc1)C(C)(C)C	-8.04% (inactive)	–
COc1ccc(-n2cnc3cc(C(=O)NC4CCCC4)ccc32)cc1	12.1% (inactive)	–
Cc1cc(N)n2nc(-c3ccc(C(C)(C)C)cc3)cc2n1	–	0.411 µM (active)
COc1ccc(-n2nnnc2-c2nc3ccccc3s2)cc1	–	1.46 µM (active)
COc1ccc(C2CC(c3cccs3)=Nc3ccccc3S2)cc1OC (stereo not drawn)	0.582% (inactive)	–
CN(CC(=O)Nc1ccc(C(N)=O)cc1)S(=O)(=O)c1ccc2c(c1)OCCO2	-1.78% (inactive)	–
CCCn1nnc2sc3c(c2c1=O)CCC(C)C3 (stereo not drawn)	–	11.6 µM (active)
Cc1nn(-c2ccccc2)nc1C(=O)OCC(=O)N1CCCCC1C (stereo not drawn)	0.888% (inactive)	–
O=C(COc1ccc(F)cc1Br)NCC1COc2ccccc2O1 (stereo not drawn)	0.352% (inactive)	–
Cc1cc(C(C)(C)C)n2nc(C)c(-c3ccccc3)c2n1	-0.426% (inactive)	–
O=C(CNC(=O)c1ccc(F)cc1)c1ccccc1	–	8.2 µM (active)
Cc1ccc2cc3cc(C(=O)N4CCCCCC4)oc3nc2c1	–	0.731 µM (active)
Cc1ccc(C(=O)Nc2ccccc2-c2ccccc2)cc1S(=O)(=O)Nc1ccccc1	-9.23% (inactive)	–
CCOC(=O)CSc1nnc(NC(=O)c2cccc(S(=O)(=O)N3CCCC3)c2)s1	-2.46% (inactive)	–
Nc1cccc(CCc2nc3ccccc3[nH]2)c1	11% (inactive)	–
CCCCSc1nnc(-c2ccc(C)cc2)o1	–	2.06 µM (active)
O=C(Nc1cc(C(F)(F)F)ccc1Cl)c1cc(C2CC2)on1	-1.5% (inactive)	–
